# Screening results (PubChem)
# Rows were chosen to be rich in hits. Some 14% of all compounds tested hit in one or more screens of this group.
# Cycloheximide cs: counter-screen for Shiga toxin inhibitors: cycloheximide protein synthesis inhibition; AID 2314; max response, %; 300,000 compounds, 12% hits; cell reporter, cycloheximide protein synthesis inhibition counterscreen; in the data active = max response mostly above about 13%, no sharp cut-off; inactive = mostly below about 14%; also: read at 38.3 µM for the half of the compounds with a filed dose; 0% is about no effect
# FBPA Giardia inh: blocks Giardia fructose-bisphosphate aldolase activity. A8B2U2. 290,000 compounds, 0.71% hits. Potency, µM (top dose mostly 59.6 µM), inactives show at the top dose activity, negative = inhibition, actives largely listed as inhibitors. purified Giardia FBPA. AID 2451; also: potency is read from the fitted curve at half-maximal effect; % is scaled to controls: 0 for no effect and ±100 for the full control effect; nearly all actives have a fitted effect of over 55% in size
# Target sequence (A8B2U2 whole entry, looked up): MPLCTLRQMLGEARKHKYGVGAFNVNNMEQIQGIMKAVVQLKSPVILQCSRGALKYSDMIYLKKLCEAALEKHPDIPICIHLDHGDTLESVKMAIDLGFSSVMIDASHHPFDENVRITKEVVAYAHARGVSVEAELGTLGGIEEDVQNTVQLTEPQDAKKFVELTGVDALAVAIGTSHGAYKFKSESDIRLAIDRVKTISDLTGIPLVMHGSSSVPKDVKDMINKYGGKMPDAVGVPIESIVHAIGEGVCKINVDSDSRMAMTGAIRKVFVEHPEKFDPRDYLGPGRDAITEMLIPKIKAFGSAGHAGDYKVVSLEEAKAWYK
#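 40 nM FBPA preincubated 10 min at RT with compound (up to 57.5 uM final), then substrate plus GAPDH/TPI/NAD/arsenate coupling and diaphorase/resazurin added. Fluorescence read after 20 min at RT, 525/598 nm.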
# LmPK inh: LmPK (Leishmania mexicana) enzyme inhibition; purified LmPK, Kinase-Glo ATP luminescence, 1 h; Potency, µM (series often up to 57.5 µM), for the others: at the top dose activity change, negative = inhibition, usual class: inhibitors; 290,000 compounds, 0.37% hits; also: potency is read from the fitted curve at half-maximal effect; % is scaled to controls: 0 for no effect and ±100 for the full control effect
#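 Kinase-Glo luminescence read after 1 h RT reaction of 0.1 nM LmPK with 0.5 mM PEP and 0.1 mM ADP. Activity scaled between uninhibited and enzyme-free controls.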
# NS1 inh: inhibitors of influenza NS1 protein function. Potency, µM (doses to about 46.1 µM), without a hit: at the top dose activity, positive = more growth. 270,000 compounds, 0.4% hits. AID 2326; calls by dose curve; also: potency is read from the fitted curve at half-maximal effect; actives are rising curves; nearly all actives have a fitted effect of over 50% in size
#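 OD600 was taken as the measure of yeast growth restored by compound in an NS1-expressing S. cerevisiae strain. Cells had been washed out of glucose medium and diluted 1:100 into galactose -URA medium, pH 6.0.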
# Shiga toxin inh: blocks Shiga toxin action in Vero cells. Vero cells, Shiga toxin protein synthesis inhibition reporter. inhibition, % at 38.7 µM. 290,000 compounds, 9.2% hits; in the data active = inhibition mostly above about 28%, no sharp cut-off; inactive = mostly below about 43%; also: 0% is about no effect
# * hit, by the source's call; i = inactive; ? = inconclusive; . = no result shown; [ ] = dose if it differs, or a comment. Unless noted, calls follow the shape of the dose curve; as a rule, active = well fitted curve in the direction sought with a large enough effect; inconclusive = small, poorly fitted or top-dose-only effect, or another doubt; inactive = no such curve, though single readings can be large; an effect the other way counts as inactive or inconclusive.
SMILES,Cycloheximide cs,FBPA Giardia inh,LmPK inh,NS1 inh,Shiga toxin inh
COc1ccc2cc3cc(C(=O)N4CCN(c5ccccc5)CC4)oc3nc2c1,-6,4%,-4%,-5%,-10
O=C(NC1CC1)C1CCN(c2nc3ccccc3s2)CC1,23*,-8%,-7%,-3%,63*
Cc1ccc(Nc2nc(C(=O)N3CCC(C(=O)NCCN4CCOCC4)CC3)cs2)cc1,13,0%,-1%,-2%,24
O=S(=O)(c1ccc(F)c(F)c1)N1CCCc2ccccc21,37*,-5%,3%,-7%,64*
CCCN1Cc2cccc(C(=O)Nc3ccc4c(c3)OCCO4)c2C1=O,19*,-2%,2%,-94%,59
Cc1cc(=O)oc2cc(NC(=O)c3cc4ccccc4o3)ccc12,20,5%,7%,4%,80
O=c1cc(-c2ccccc2)[nH]c2cc(Cl)ccc12,5,2%[89.2 µM],7%,-1%,-14
Cc1nc2ccccc2c2oc(C(=O)N3CCCC(C)C3)cc12 (stereo not drawn),15*,-2%,3%,-22%,13
COc1ccc2c3c(c(=O)oc2c1)C1O[C@](CCCCN2C(=O)c4ccccc4C2=O)(Cc2cc(OC)c(OC)cc21)O3,-2,-15%[12.9 µM],-2%[11.5 µM],?,i
Cc1ccccc1SCCNC(=O)CCc1ccccc1,26,0%,1%,-30%,28*
Oc1ccc(-c2cc(-c3ccc(O)cc3)nc(-c3ccccc3)n2)cc1,-4,-8%,6%,9%,-8
CC1(C)CC(=O)C(C=Nc2ccc(O)c(N=CC3=C(O)CC(C)(C)CC3=O)c2)=C(O)C1,1,?,0%,.,15
O=C(NCc1ccccc1)C1Cc2ccccc2CN1C(=O)c1ccco1 (stereo not drawn),-3,0%,2%,.,6
Cc1ccc(/C(N)=N/OC(=O)c2ccc3c(c2)OCO3)cc1,74*,0%,-2%,-45%,98*
O=C(Nc1ccc2c(c1)ncn2C1CCCCC1)c1ccco1,37*,7%,5%,-133%,91*
CCn1nnc(NC(=O)c2sc3ccccc3c2Cl)n1,42*,-6%,-2%,-23%,66*
Cc1nccn1CC(=O)N/N=C/c1ccccc1O,-1,23%,1%,1%,3
CC(C)(C)C(=O)Cn1ncc(Cl)c(Cl)c1=O,-14,4%,0%,.,-31
O=C(Nc1ccc2c(c1)OCCO2)c1ccc(Br)cc1,33*,-14%,-2%,3%,48
Cc1sc2nc(C(C)C)nc(SCC(=O)NCc3ccco3)c2c1C,32*,11%,-1%,-19%,45
C=CCNC(=O)N[C@@H](Cc1ccccc1)C(=O)OC,-1,6%,-4%,0%,-1
COc1ccc(C(=O)Nc2nccs2)cc1OC,28*,0%,2%,-11%,116
NS(=O)(=O)c1ccc(N=Nc2nc3[nH]c(=O)[nH]c(=O)c3[nH]2)cc1,.,.,.,13%,.
CCN(CC)S(=O)(=O)c1ccc2nc(NC(=O)c3cccs3)sc2c1,48*,18%,-1%,3%,65*
CNCCCCc1cnc(C)c2[nH]c3ccccc3c12,.,-5%,.,.,.
SMILES,Cycloheximide cs,FBPA Giardia inh,LmPK inh,NS1 inh,Shiga toxin inh
C[N+](C)(N)CCC[N+](C)(C)N,.,.,.,-2%,.
CN(C)c1ccc(/C=N/NC(=O)c2nonc2N)cc1[N+](=O)[O-],41*,-5%,-30%,-3%,133*
CCCCc1nc2cc(C(=O)NC3CCOC(C)(C)C3)ccc2o1 (stereo not drawn),9,.,-5%,-9%,-1
CCOC(=O)c1c(NC(=O)C(C)N2CCN(C(=O)c3ccco3)CC2)sc2c1CCCC2 (stereo not drawn),19*,-9%,0%,25%,29
C=C(C)c1cccc(C(C)(C)NC(=O)Nc2ccc(OC)nc2)c1,3,-3%,6%,17%,-4
Cc1cc(CN2CCC(n3nccc3NC(=O)c3ccccc3C)CC2)n[nH]1,-2,-1%,1%,2%,-4
CCOc1ccc(Nc2c3ccccc3nc3ccccc23)cc1,17,-14%,0%,-69%,36*
CCc1ccc(C(=O)COC(=O)c2cccc(N3C(=O)c4c(C)nc5ccccc5c4C3=O)c2)cc1,56*,.,-6%,17%,103*
COc1cccc(NC(=O)c2ncc(Cl)c(Cl)c2Cl)c1,32*,-2%,-30%,.,63*
NS(=O)(=O)c1ccc(CCNC(=O)c2ccc(=O)[nH]c2)cc1,-3,-6%,-1%,3%,-8
COc1ccccc1C(=O)O/N=C(\N)c1ccc(Cl)cc1,52*,-11%,-4%,-50%,90*
COc1ccc(NC(=O)c2ccccc2C)cc1,34*,6%,1%,-13%,.
COc1ccc(CNc2ccnc(-c3cccc(C#N)c3)n2)c(OC)c1,.,-11%,.,.,.
CCOC(=O)c1ccc(C(=O)NNC(=O)C2C3C=CC(C3)C2C(=O)O)cc1 (stereo not drawn),-2,.,-8%,9%,15
COc1ccccc1-c1noc(-c2ccco2)n1,51*,1%,?,-20%,80*
CC(=O)NCCNc1cc(-c2ccccc2C)ncn1,.,8%,.,.,.
CCOc1ccc(OCc2ccc(C(=O)N(CC)CC)cc2)cc1,32*,8%,-1%,.,122*
C/C(CCN1CCCCc2nc(C)c(C)cc21)=N\OC[C@@H](O)[C@@H]1O[C@@H]2OC(C)(C)O[C@@H]2[C@H]1O,.,-2%[12.9 µM],.,.,.
O=C(Nc1cccnc1Cl)c1cccc(F)c1,10,0%,-1%,7%,6
O=C(OCC#CCSc1nc2ccccc2s1)c1ccco1,37*,-21%,2%,-35%,69
N#C/C(C(N)=O)=c1/ccc2c(c1)N1C3=C(CCCC3)CC3CCCCC31N=2 (stereo not drawn),-3,-16%,7.9µM*,-96%,-17
COc1ccc(CNC(=O)Cn2cccc2C(=O)c2ccccc2)cc1,34*,-4%,-8%,5%,40*
C=CCn1cccc(C(=O)Nc2ccc(OC)c(Cl)c2)c1=O,24*,5%,-11%,-8%,54*
COc1cccc(CNCc2ccccn2)c1OC,5,17%,-10%,-4%,-2
COc1ccc(-c2nc3cnc(N4CCOCC4)nc3n(Cc3cccc(OC)c3)c2=O)cc1,.,8%,.,.,.
SMILES,Cycloheximide cs,FBPA Giardia inh,LmPK inh,NS1 inh,Shiga toxin inh
COc1ccc(C(=O)NC2CCN(CC(=O)NCc3ccccc3F)CC2)cc1,-2,3%,1%,8%,-5
CC(=O)OC[C@@H]1O[C@@H](O/N=C2/C[C@@H](O)[C@@H](O)[C@@H]3[C@@H]4C(=O)N([C@@H](C)c5ccccc5)C(=O)[C@H]4CC[C@H]23)[C@H](OC(C)=O)[C@H](OC(C)=O)[C@@H]1OC(C)=O,.,0%[12.9 µM],.,.,.
Cc1cc2cc(CNC(=O)Nc3ccccc3)ccc2n1C,18*,-6%,2%,?,48*
CSc1ccccc1C(=O)Nc1ccc2c(c1)CCC2,21,-3%,-15%,-13%,41*
Cc1ccnc2nc(C(=O)Nc3nccs3)nn12,22*,-18%,-8%,11%,29
O=C(CSCc1c(F)cccc1F)Nc1ccccc1,54*,12%,-1%,-6%,116*
